This passage reports growth results from PubChem BioAssay (NCI).

Some test systems named below: DU-145 prostate; K-562 leukemia; MALME-3M melanoma; MDA-MB-231 breast; RXF 393 renal; SF-268 CNS; SF-295 CNS; SF-539 CNS; UACC-257 melanoma; M14 melanoma; HCT-15 colon; HT29 colon; SNB-75 CNS; SNB-19 CNS; U251 CNS; PC-3 prostate; SK-MEL-5 melanoma; UACC-62 melanoma; LOX IMVI melanoma; SK-MEL-28 melanoma.
Assay in all cases: NCI-60 one-dose screen, 48 h (100 = growth as untreated, 0 = no growth, -100 = all killed)
Settings in all cases: 10 µM unless noted

The structures appear in SMILES notation. Compounds without any hit were thinned out: in the full panel of roughly 83,000, 20% have a hit.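 Activity criterion: percent growth below 10, measured after cells in 96-well plates were exposed to a single compound concentration for 48 hours.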 Unmarked numbers belong to inactive results. Active and inactive are the calls of the source.

For `CCSc1ccc([C@@H]2[C@@H](N)C(=O)N2c2cc(OC)c(OC)c(OC)c2)cc1`, the growth was 23.7% in the assay with DU-145 prostate; 7.64% (active) in the assay with K-562 leukemia; 63.8% in the assay on MALME-3M melanoma; 41% in the assay on MDA-MB-231 breast; -17% (active) with RXF 393 renal; 54.6% in the assay with SF-268 CNS. For the same molecule, the growth is 10.2% with SF-295 CNS; -22.6% (active) with SF-539 CNS; 67.7% in the assay on UACC-257 melanoma; -15.5% (active) with M14 melanoma; 19.9% with HCT-15 colon; 12.1% with HT29 colon. The growth was 36.2% in the assay with SNB-75 CNS; 32% with SNB-19 CNS; 28.1% in the assay with U251 CNS; 28.5% in the assay with PC-3 prostate; 20% with SK-MEL-5 melanoma; 33.9% in the assay with UACC-62 melanoma. In addition, the growth was 50.7% with LOX IMVI melanoma and 61.6% in the assay with SK-MEL-28 melanoma.

With `CCCc1n(Cc2ccc3ccccc3n2)cc[n+]1Cc1ccc2ccccc2n1`, the growth was 51.2% in the assay with DU-145 prostate; 12.8% with K-562 leukemia; 12.5% with MALME-3M melanoma; 17.8% in the assay on MDA-MB-231 breast; 48.7% in the assay on RXF 393 renal; 27.8% in the assay on SF-268 CNS. The growth with SF-295 CNS is 59.9%; in the assay with SF-539 CNS, 31.2%; with UACC-257 melanoma, -11.5% (active); in the assay on M14 melanoma, 37.2%; in the assay with HCT-15 colon it was 95.7%; with HT29 colon, 16.8%. The growth with SNB-75 CNS is 19.5%; in the assay on SNB-19 CNS, 19.1%; in the assay on U251 CNS, 20.6%; in the assay on PC-3 prostate, 24.8%; in the assay with SK-MEL-5 melanoma, -49% (active); in the assay on UACC-62 melanoma it was 1.66% (active). Also, the growth in the assay on LOX IMVI melanoma is 18%; in the assay on SK-MEL-28 melanoma it was 19.3%.

For `Clc1ccc(Nc2ncnc3c2sc2ncccc23)cc1`, the growth with DU-145 prostate was 20.2%; in the assay on K-562 leukemia, 46.6%; in the assay with MALME-3M melanoma, 65.6%; in the assay on MDA-MB-231 breast, 63.9%; in the assay on RXF 393 renal it was 32.9%; in the assay with SF-268 CNS, 23%. In addition, the growth in the assay on SF-295 CNS is 19.1%; in the assay on SF-539 CNS it was 6.42% (active); in the assay on UACC-257 melanoma, 41.6%; in the assay with M14 melanoma it was -21.5% (active); in the assay with HCT-15 colon, 47.3%; with HT29 colon it was 38.1%. In addition, the growth in the assay with SNB-75 CNS is 47.9%; in the assay on SNB-19 CNS, 26.3%; with U251 CNS, 28%; in the assay on PC-3 prostate, 54.5%; in the assay on SK-MEL-5 melanoma, 23.4%; in the assay on UACC-62 melanoma, 11.4%. Besides, the growth in the assay with LOX IMVI melanoma is 12.2%; with SK-MEL-28 melanoma it was 74.9%.

For `O=Cc1ccc2nc(C(Cl)(Cl)Cl)ccc2c1`, the growth with DU-145 prostate was 102%; in the assay on K-562 leukemia it was 121%; with MALME-3M melanoma it was 91.4%; in the assay with MDA-MB-231 breast it was 108%; in the assay on RXF 393 renal, 94.7%; with SF-268 CNS it was 107%. The growth with SF-295 CNS was 97.2%; in the assay with SF-539 CNS it was 98.8%; in the assay on UACC-257 melanoma, 103%; in the assay on M14 melanoma, 81.6%; with HCT-15 colon, 101%; in the assay with HT29 colon, 102%. The growth is 99.9% in the assay on SNB-75 CNS; 102% with SNB-19 CNS; 92.8% with U251 CNS; 98.4% in the assay with PC-3 prostate; 95% in the assay with SK-MEL-5 melanoma; 106% in the assay on UACC-62 melanoma. For the same molecule, the growth was 96.1% in the assay with LOX IMVI melanoma and 105% in the assay with SK-MEL-28 melanoma.

As for `CCCc1n(Cc2ccc3ccccc3c2)c2ccccc2[n+]1Cc1ccc2ccccc2c1`, the growth in the assay on DU-145 prostate was 2.32% (active); in the assay on K-562 leukemia, -70.8% (active); in the assay with MALME-3M melanoma, -63% (active); in the assay with MDA-MB-231 breast, -71.7% (active); in the assay on RXF 393 renal, -79.3% (active); in the assay with SF-268 CNS, -49.7% (active). In addition, the growth was -59.8% (active) with SF-295 CNS; -34.5% (active) with SF-539 CNS; -49.9% (active) with UACC-257 melanoma; -72% (active) with M14 melanoma; 4.29% (active) with HCT-15 colon; -72.2% (active) in the assay on HT29 colon. Moreover, the growth with SNB-75 CNS was -18.2% (active); in the assay on SNB-19 CNS, -76% (active); in the assay with U251 CNS, -92.6% (active); in the assay on PC-3 prostate, -22.8% (active); with SK-MEL-5 melanoma it was -97.3% (active); in the assay on UACC-62 melanoma, -89.2% (active). For the same molecule, the growth was -90.5% (active) with LOX IMVI melanoma and -53.6% (active) in the assay on SK-MEL-28 melanoma.

For `COc1cc(/C=C/c2ccc3c(Br)cc(Br)c(O)c3n2)ccc1O`, the growth with DU-145 prostate is 42.2%; in the assay with K-562 leukemia, -44.5% (active); with MALME-3M melanoma it was 53.7%; in the assay on MDA-MB-231 breast it was 53%; in the assay with RXF 393 renal, 1.71% (active); in the assay with SF-268 CNS, 22.8%. In addition, the growth with SF-295 CNS was 27.4%; in the assay on SF-539 CNS, 21.5%; in the assay with UACC-257 melanoma it was 25.1%; in the assay on M14 melanoma it was 27.1%; in the assay with HCT-15 colon it was 27.6%; with HT29 colon, 36.7%. The growth in the assay on SNB-75 CNS is 36.5%; in the assay with SNB-19 CNS it was 23.4%; with U251 CNS, 16.4%; with PC-3 prostate, 12.9%; with SK-MEL-5 melanoma, 27.5%; in the assay on UACC-62 melanoma it was 10%. For the same molecule, the growth was 29.5% with LOX IMVI melanoma and 23.3% in the assay with SK-MEL-28 melanoma.

In the case of `COc1cc(Nc2ccnc3ccc(Br)cc23)cc(OC)c1OC`, the growth in the assay on DU-145 prostate was 59.1%; in the assay on K-562 leukemia it was 10.2%; with MALME-3M melanoma, 46.7%; with MDA-MB-231 breast it was 38%; in the assay with RXF 393 renal, 2.9% (active); in the assay with SF-268 CNS, 47.6%. In addition, the growth with SF-295 CNS is 25.6%; in the assay with SF-539 CNS it was 12.7%; in the assay on UACC-257 melanoma, 38.2%; in the assay with M14 melanoma it was 14.3%; in the assay on HCT-15 colon, 30.6%; in the assay with HT29 colon it was 14.2%. In addition, the growth with SNB-75 CNS is -4.34% (active); in the assay on SNB-19 CNS it was 32.9%; in the assay with U251 CNS, 18.6%; in the assay with PC-3 prostate, 26.7%; in the assay on SK-MEL-5 melanoma, 8.82% (active); with UACC-62 melanoma, 30.4%. For the same molecule, the growth in the assay on LOX IMVI melanoma is 32%; in the assay on SK-MEL-28 melanoma, 58.3%.

With `CC1=NOCC(=O)N1`, the growth in the assay on DU-145 prostate is 111%; in the assay with K-562 leukemia, 92.1%; in the assay on MALME-3M melanoma, 117%; in the assay with MDA-MB-231 breast, 102%; in the assay with RXF 393 renal it was 103%; in the assay on SF-268 CNS it was 107%. The growth in the assay on SF-295 CNS is 87.7%; with SF-539 CNS it was 99.3%; in the assay with UACC-257 melanoma it was 101%; with M14 melanoma it was 103%; in the assay on HCT-15 colon, 102%; with HT29 colon, 101%. For the same molecule, the growth in the assay with SNB-75 CNS is 85.3%; in the assay on SNB-19 CNS, 95.6%; with U251 CNS, 94.7%; in the assay on PC-3 prostate, 95.2%; in the assay on SK-MEL-5 melanoma it was 99.7%; in the assay with UACC-62 melanoma it was 102%. Moreover, the growth in the assay with LOX IMVI melanoma was 89.1%; in the assay with SK-MEL-28 melanoma it was 99.4%.
